Compound activity (PubChem)
FMDV inh – foot and mouth disease virus antiviral activity | FMDV antiviral cell-based qHTS | hit rate 1.2% among 410,000 | Potency, µM (top dose mostly 57.9 µM), actives largely listed as inhibitors; calls by dose curve; tested in HEK293T cells; note: read-out not given here; nearly all actives have a fitted effect of over 45% in size
Vaccinia mCherry – vaccinia inhibition (mCherry reporter); Vaccinia virus mCherry reporter infection, fluorescence; AID 720579; Potency, µM (top dose mostly 36.5 µM), usual class: inhibitors; hit rate 0.63% among 310,000; calls by dose curve; tested in A549 cells; note: nearly all actives have a fitted effect of over 35% in size
HCMV antiviral – human cytomegalovirus inhibition. AID 1259415. HFF cells, HCMV-luciferase reporter, 72 h; active compounds read low. activity change, negative = inhibition, % at 57.5 µM. hit rate 4.5% among 410,000; in the data active = activity change below about -60%; inconclusive = no clear call, values can overlap the other calls; inactive = above about -39%
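Two compound doses tested in HFFs infected with HCMV-luciferase, MOI 1 PFU/cell, 72 h at 37C. Lysate luminescence read with OneGlo; data normalized against buffer-only and 10uM Salinomycin inhibitor controls.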
HCV inh – inhibitors of hepatitis C virus infection; Huh7.5.1 HCVcc-Cre infection, luciferase reporter, 44 h; hit rate 3.4% among 340,000; Potency, µM (highest dose often 41.8 µM), usual class: inhibitors; active = well fitted inhibition curve with a large enough effect; inconclusive = small, poorly fitted or top-dose-only effect, or another doubt; inactive = no such curve, though single readings can be large or run the other way
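Luciferase read-out (15 sec integration) after a 15 min room-temperature substrate step quantifies HCVcc-Cre infection. Cells, 1,000 per well, had compound added 4 h post-plating, then virus at ~0.5 moi, and were cultured 44 h.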
Vaccinia Venus – vaccinia inhibition (Venus reporter). Vaccinia virus Venus reporter expression, fluorescence. Potency, µM (highest dose often 36.5 µM), hits mostly inhibitors. hit rate 0.46% among 330,000; calls by dose curve; tested in A549 cells; note: nearly all actives have a fitted effect of over 30% in size
Large screens that a line does not name were inactive; ! = a repeat was not active. Only some compounds are listed: those with a hit (about 7.3% of all), similar ones and a draw of the others.

CCN(CC)C(=O)c1cccc(-c2csc(C(O)c3ccc(F)c(OC)c3)n2)c1 (stereo unspecified)	FMDV inh inconclusive, HCMV antiviral -62.1, Vaccinia Venus inconclusive (no result: HCV inh)
Cc1ccc(NC(=O)COC(=O)c2csc3c2CCC(C)C3)cc1S(=O)(=O)N1CCCCC1 (stereo unspecified)	HCV inh inconclusive
O=C(/C=C/c1ccco1)Nc1ccc(Oc2ccc(Cl)cc2)cc1	FMDV inh inconclusive, Vaccinia mCherry inconclusive, HCMV antiviral -68, HCV inh 8.9µM, Vaccinia Venus inconclusive
COC(=O)c1ccc(CC2(C)C(=O)Nc3ccc(OC(F)(F)F)cc32)o1 (stereo unspecified)	none (no result: HCV inh)
C[C@@H](NC(=O)c1[nH]cnc1C(=O)Nc1cccc(Cl)c1)c1ccccc1	HCMV antiviral -79
CN(C)S(=O)(=O)c1ccc(SCC(=O)Nc2cccc(S(=O)(=O)N3CCCC3)c2)nc1	HCV inh inconclusive (no result: Vaccinia mCherry, Vaccinia Venus)
CCn1c(=O)n(CC)c2cc(S(=O)(=O)N3CCc4ccccc43)ccc21	HCMV antiviral -92, HCV inh 13µM, Vaccinia Venus inconclusive (no result: FMDV inh)
CCOCCOC(=O)c1[nH]c2c(c1C)C(=O)CC(c1ccc(OC)c(OC)c1)C2 (stereo unspecified)	FMDV inh 22.4µM, HCMV antiviral inconclusive, HCV inh inconclusive
COc1ccc(C(=O)c2c(N)c(C(=O)Nc3cccc(OC)c3)c3ccccn23)cc1	none (no result: HCV inh)
Cc1cc(Cl)ccc1NC(=S)NCc1ccco1	HCMV antiviral -61
